# Sampled rows, rich in hits. Any-hit rate of the full collection: about 5.8%.
# SW480 rereplic – inducers of DNA re-replication in SW480 colon cancer cells; SW480 DNA re-replication, Hoechst DNA content imaging, 48 h; Potency, µM (doses to about 46.1 µM), actives largely listed as activators; 340,000 compounds, 1.8% hits; AID 624297; also: nearly all actives have a fitted effect of over 55% in size
#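 Treated cells incubate 48 hr (37 C, 5% CO2), are stained 40 min with Hoechst, and nuclear fluorescence is enumerated; a rise in nuclei with high DNA signal marks re-replication.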
# KB-3-1 cytotox – KB-3-1 parental cell cytotoxicity; KB-3-1 viability, CellTiter-Glo ATP luminescence, 72 h; Potency, µM (top dose mostly 46.1 µM), usual class: cytotoxic; 400,000 compounds, 1.4% hits; AID 1347075; also: nearly all actives have a fitted effect of over 60% in size
#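 Using CellTiter-Glo luminescence, growth of non-resistant KB-3-1 adenocarcinoma cells is assessed 72 h after pin-tool compound addition at 37 °C. Normalized responses across the concentration series yield fitted curves.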
# KB-V1 MDR tox – kills drug-selected multidrug resistant KB-V1 cells; KB-V1 MDR cells viability, CellTiter-Glo, 72 h; Potency, µM (series often up to 46.1 µM), hits mostly cytotoxic; 400,000 compounds, 3.4% hits; AID 1347076; also: nearly all actives have a fitted effect of over 60% in size
#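 Compound-treated KB-V1 multidrug-resistant cells, 72 h, 37 degrees C; viability by CellTiter-Glo. Fitted qHTS curves give the values.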
# MCF10A rereplic – induces DNA re-replication in MCF 10a normal breast cells | AID 624296 | Potency, µM (highest dose often 46.1 µM), most hits filed as activators | 350,000 compounds, 2.9% hits | MCF 10A DNA re-replication, Hoechst nuclear intensity, 48 h; also: nearly all actives have a fitted effect of over 50% in size
# PINK1 expr mod – changes PINK1 expression; PINK1 immunofluorescence, high-content cytometry, 24 h; Potency, µM (highest dose often 76.6 µM), most hits filed as activators; 410,000 compounds, 0.2% hits; AID 624263; active = well fitted activation curve with a large enough effect; inconclusive = small, poorly fitted or top-dose-only effect; cell line not stated here; also: nearly all actives have a fitted effect of over 65% in size
#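 Stable cell line, 250 cells/well, 12 h attachment; compounds pinned at 5 concentrations, 24 h; CCCP control. Fixed with nuclear dye, primary antibodies 12 h at 10 degrees C, secondary plus cell stain; laser-scanning cytometer read.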
# ALOX12 inh – blocks human arachidonate 12S-lipoxygenase; P18054; purified 12hLO, xylenol orange hydroperoxide absorbance; 580,000 compounds, 1.1% hits; Potency, µM (doses to about 108 µM), actives largely listed as inhibitors
# Target sequence (P18054 whole entry, looked up): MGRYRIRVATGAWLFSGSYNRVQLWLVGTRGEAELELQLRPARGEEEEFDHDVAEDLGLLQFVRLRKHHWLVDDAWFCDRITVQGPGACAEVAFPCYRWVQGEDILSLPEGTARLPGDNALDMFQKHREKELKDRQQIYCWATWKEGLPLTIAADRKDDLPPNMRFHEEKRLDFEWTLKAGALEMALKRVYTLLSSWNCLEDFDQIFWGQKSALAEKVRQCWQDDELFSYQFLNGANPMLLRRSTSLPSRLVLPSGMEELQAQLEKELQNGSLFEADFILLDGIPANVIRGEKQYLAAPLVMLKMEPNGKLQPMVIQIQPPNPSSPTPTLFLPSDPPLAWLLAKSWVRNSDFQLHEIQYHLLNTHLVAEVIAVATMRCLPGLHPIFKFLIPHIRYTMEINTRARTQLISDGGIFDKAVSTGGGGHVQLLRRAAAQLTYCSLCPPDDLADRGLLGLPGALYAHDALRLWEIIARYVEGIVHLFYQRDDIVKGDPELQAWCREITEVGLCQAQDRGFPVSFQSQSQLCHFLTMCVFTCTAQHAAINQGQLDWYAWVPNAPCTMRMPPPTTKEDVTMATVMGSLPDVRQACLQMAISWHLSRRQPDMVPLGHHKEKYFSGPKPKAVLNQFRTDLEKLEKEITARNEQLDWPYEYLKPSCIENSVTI
#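 Hydroperoxide product was detected by ferrous iron/xylenol orange as the 573 to 405 nm absorbance ratio. Arachidonic acid at 40 uM (final) was turned over for 30 min at room temperature by 150 nM human 12hLO, pH 7.0 Hepes buffer, after 15 min compound preincubation.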
# Hits are given with their value; . = inactive; ? = inconclusive; / = no result shown; [ ] = another dose, or the depositor's remark. Unless noted, calls follow the shape of the dose curve; as a rule, active = well fitted curve in the direction sought with a large enough effect; inconclusive = small, poorly fitted or top-dose-only effect, or another doubt; inactive = no such curve, though single readings can be large; an effect the other way counts as inactive or inconclusive.
SMILES,SW480 rereplic,KB-3-1 cytotox,KB-V1 MDR tox,MCF10A rereplic,PINK1 expr mod,ALOX12 inh
Cc1cc(C)n(-c2nc3ccccc3nc2N2CCN(C(=O)c3ccc(Cl)cc3)CC2)n1,21µM,.,.,1.8µM,.,.
CCOc1ccccc1NC(=O)c1nn(C)c(=O)c2ccccc12,/,/,/,/,/,.
COC(=O)Cn1ccc(N(C)C)c(C#N)c1=O,6.5µM,.,.,9.2µM,.,.
COC(=O)c1ccc(C)c(NC(=O)COc2ccc3c(C)cc(=O)oc3c2)c1,/,/,/,/,/,.
CC(C)C(=O)N1N=C(c2ccc(Cl)cc2)CC1c1ccc2nccnc2c1 (configuration not stated),/,/,/,/,/,.
FC(F)(F)c1ccc(Cl)c(N/N=C/c2cccc(OCc3ccccc3)c2)c1,/,/,/,/,/,7.1µM
O=C(c1csc(-c2ccsc2)n1)N1CCCC1c1ccc2c(c1)OCCCO2 (configuration not stated),/,/,/,/,/,.
COc1ccc(C2C(C#N)=C(N)Oc3cc(O)ccc32)cc1 (configuration not stated),.[1.84 µM],.,.,.,.,?
O=C(Nc1ccc(Cl)c(-c2nc3ccccc3[nH]2)c1)c1cccnc1,.,.,20.6µM,.,.,.
CC(C)CN1C(=O)COC[C@@H]1[C@H](O)c1ccc(NC(=O)COc2ccccc2)cc1,/,/,/,/,/,.
COc1cccc2sc(Nc3nnc(-c4ccc(F)cc4)o3)nc12,?,.,.,25.9µM,.,.
O=C(C(c1ccccc1)N1CCN(C2CCS(=O)(=O)C2)CC1)N1CCOCC1 (configuration not stated),/,/,/,/,/,.
Cc1oc(-c2cccc(Cl)c2)nc1CN1CCCC(C(=O)NCc2ccc(F)cc2)C1 (configuration not stated),/,.,.,/,.,.
O=[N+]([O-])c1cc(S(=O)(=O)NCCN2CCOCC2)ccc1Sc1nnnn1-c1ccccc1,15µM,13µM,.,?,.,.
COc1ccc2nc(/C(C#N)=C\c3ccc(Oc4ccc([N+](=O)[O-])cn4)cc3)[nH]c2c1,.,.,?,.,11.2µM,.
CSc1cc(-c2ccccc2)[nH]c(=O)c1C#N,14.6µM,.,.,.,.,.
Clc1ccc(CN2CCCCCC2)cc1,.,.,.,.,.,0.794µM
CC(=O)NCCc1ccc(C(=O)COc2c(Cl)cccc2Cl)s1,/,/,/,/,/,.
O=C(/C=C/c1ccccc1)CC(=O)c1ccccc1O,?,.,?,13µM,.,.
Cc1ccccc1-c1nc2c(s1)CCc1onc(-c3ccc(Cl)cc3)c1-2,.,.,.,.,.,.
O=C(COc1ccccc1)NC1CCCc2c1[nH]c1c(Cl)cccc21 (configuration not stated),/,/,/,/,/,.
Cn1cc(C(=O)N2CCC(C(=O)NCc3ccccc3)CC2)c2ccccc21,/,/,/,/,/,.
O=C(NCCc1cccs1)C1CC(c2c(Cl)cccc2Cl)=NO1 (configuration not stated),.,.,.,.,.,.
CCn1nc(C(=O)Nc2cccc(C)c2C(=O)OC)c2ccccc2c1=O,/,/,/,/,/,.
COc1ccccc1-c1nc(NCc2cnc(C)cn2)c2ccccc2n1,/,/,/,/,.,20µM
SMILES,SW480 rereplic,KB-3-1 cytotox,KB-V1 MDR tox,MCF10A rereplic,PINK1 expr mod,ALOX12 inh
Cc1cccc(N2CCN(C(=O)CCN3C(=S)NC(C)(C)CC3C)CC2)c1C (configuration not stated),.,.,4.11µM,.,.,?
NC(=O)C1CCN(Cc2nc3ccccc3c(=O)[nH]2)CC1,.,.,.,.[0.0737 µM],.,?
CC(=O)CC(C)(C)S(=O)(=O)c1cccc2c(S(=O)(=O)C(C)(C)CC(C)=O)cccc12,/,/,/,/,/,.
CN1CCN(C(=O)CCN2C(=O)/C(=C\c3ccccc3F)SC2=S)CC1,?,?,.,23µM,.,?
Cc1ccc(-c2c3c(nc4sc(C(N)=O)c(N)c24)CCCC3)o1,.,.,.,?,.,.
CCCCCc1ccc(C(=O)C(C)C)cc1,/,/,/,/,/,.
Cc1ccccc1NC(=O)C(C)N(C)Cc1ccc2ccccc2c1 (configuration not stated),/,/,/,/,/,.
Cc1ccc2c(COC(=O)c3cc(S(=O)(=O)N(C)C)ccc3NCCO)cc(=O)oc2c1,/,/,/,/,/,.
COc1ccc(C=C2OC(=O)C(C(C)=O)=C2O)cc1,/,.,?,/,.,45µM
COC(=O)c1c(NC(=O)Cc2cccs2)sc(C(=O)N2CCCCC2)c1C,.,.,16µM,.,.,.
C=CCN(CC=C)S(=O)(=O)c1ccc2nc(NC(=O)C3CCCO3)sc2c1 (configuration not stated),?,?,8.2µM,?,.,.
Cc1ccc(NC(=O)COC(=O)c2ccccc2Nc2ccccc2)cc1,.,.,.,.,.,.
Cc1ccc(C(c2nnnn2C(C)(C)C)N(Cc2ccco2)Cc2cccs2)cc1 (configuration not stated),.,16µM,?,.,.,.
O=[N+]([O-])c1ccc(COc2ccc(-c3[nH]ncc3-c3ccc(Cl)cc3)c(O)c2)cc1,?,.,.,23µM,.,.
CCC1CCC(C(=O)Nc2ccc(Br)cc2)CC1 (configuration not stated),/,/,/,/,/,.
CCOC(=O)/C=C1\SCC(=O)N1CC(=O)Nc1ccc2c(c1)CCC2,?,.,?,9.2µM,.,.
CCC(Oc1ccccc1)C(=O)Nc1cc(C(=O)OCc2cc(=O)n3oc(C)cc3n2)ccc1OC (configuration not stated),/,/,/,/,/,.
COc1cc(OC)c2c(C)c(CC(=O)Nc3ccc(Cn4cncn4)cc3)c(=O)oc2c1,/,/,/,/,/,.
CN(C)CCNC(=O)c1nc(-c2cccc3[nH]ccc23)no1,/,/,/,/,/,.
COc1ccc(C(=O)CSc2nnc(CNc3ccc(C)cc3C)o2)cc1,.,.,.,?,.,.
COCC(=O)N1CCN2C(=O)c3cc(-c4ccc(OC)cc4)ccc3NC(=O)[C@H]2C1,/,/,/,/,/,.
O=c1c2[nH]c3ccccc3c2ncn1CCC1=CCCCC1,.,.,.,.,.,.
O=C(Cc1sc(Nc2ccccc2)nc1-c1ccccc1)NCc1ccccc1,?,16µM,?,?,.,.
CC(C)(C)c1cc(C(=O)Nc2ccc(F)cc2)n(Cc2ccc(F)cc2)n1,.,?,?,21µM,?,.
Cc1ccc(OCc2cc(C(=O)N3CCCC(C)C3)no2)cn1 (configuration not stated),/,21µM,?,/,.,.
Cc1cn(C[C@H](NC(=O)c2cccc(F)c2)C(=O)O)c(=O)[nH]c1=O,/,/,/,/,/,.
O=C(COc1ccc2ccc(=O)oc2c1)NCc1cccs1,/,/,/,/,/,.

# Assay outcomes as filed in PubChem.
